# Bioassay records: PubChem, National Center for Advancing Translational Sciences (NCATS)
# Shown are actives, neighbours in structure and some others; about 0.67% of the full set was active somewhere.
# gsp ag = activates gsp, the McCune-Albright syndrome mutation; 340,000 tested, 0.13% active; gsp mutant cells, cAMP HTRF, 30 min; Potency, µM (highest dose often 76.9 µM), for inactives: at the top dose activation (cAMP increase), actives largely listed as activators; active means well fitted activation curve with a large enough effect; inconclusive means small, poorly fitted or top-dose-only effect, or another doubt; inactive means no such curve, though single readings can be large or run the other way; cell line not stated here;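 further: phosphodiesterase inhibitor Ro 20-1724 added with compounds to block cAMP breakdown; nearly all actives have a fitted effect of over 60% in size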
#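 Cells stably selected in G418 were plated at 2000/well, grown 16-24 hr, then given compounds in DMSO with the PDE inhibitor […] (300 uM solution added) for 30 min at 37C; cAMP was read by HTRF.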
# Rango dissoc inh = inhibitors of RanGTP-induced Rango-importin beta complex dissociation; Potency, µM (titrated, usually from 46.1 µM), inactives show top-dose activity change, negative = inhibition; O95149+P62826; Biochemical FRET Rango-importin beta, RanGTP-induced dissociation; 340,000 tested, 0.071% active; further: % of control where 0% means no effect; nearly all actives have a fitted effect of over 45% in size
#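 Compounds sat 5 min at room temperature with 0.1 uM Rango biosensor plus 0.25 uM importin beta, then FRET pre-read. RanGTP-RCC1 (0.6 uM Ran, 2mM GTP, 0.2 uM RCC1) added for 45 min, and the CFP/YFP post-read measured blocked complex dissociation.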
# gsp antagonist = antagonizes gsp, the McCune-Albright syndrome mutation. gsp-mutant cells, cAMP HTRF, 30 min. 340,000 tested, 0.4% active. Potency, µM (highest dose often 76.9 µM), without a hit: at the top dose activity change, negative = inhibition, usual class: inhibitors. AID 624288; calls by dose curve; cell line not stated here;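 further: intracellular cAMP measured with PDE inhibitor Ro 20-1724 present during compound exposure; on the % scale 0 is the no-effect control and ±100 the full control effect; nearly all actives have a fitted effect of over 65% in size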
#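 HTRF cAMP measurement after 30 min RT detection following 30 min, 37C compound treatment alongside […] (added as 300 uM solution) in G418-selected cells seeded at 2000/well and grown 16–24 h.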
# Rango complex inh = prevents formation of the Rango-importin beta complex; Rango CFP/YFP FRET sensor + importin beta, 45 min; 340,000 tested, 0.031% active; Potency, µM (highest dose often 92.2 µM), without a hit: at the top dose inhibition of complex formation; Q14974;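 further: 0% = DMSO wells and 100% = buffer wells lacking importin beta; nearly all actives have a fitted effect of over 15% in size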
# Target sequence (Q14974 whole entry, looked up): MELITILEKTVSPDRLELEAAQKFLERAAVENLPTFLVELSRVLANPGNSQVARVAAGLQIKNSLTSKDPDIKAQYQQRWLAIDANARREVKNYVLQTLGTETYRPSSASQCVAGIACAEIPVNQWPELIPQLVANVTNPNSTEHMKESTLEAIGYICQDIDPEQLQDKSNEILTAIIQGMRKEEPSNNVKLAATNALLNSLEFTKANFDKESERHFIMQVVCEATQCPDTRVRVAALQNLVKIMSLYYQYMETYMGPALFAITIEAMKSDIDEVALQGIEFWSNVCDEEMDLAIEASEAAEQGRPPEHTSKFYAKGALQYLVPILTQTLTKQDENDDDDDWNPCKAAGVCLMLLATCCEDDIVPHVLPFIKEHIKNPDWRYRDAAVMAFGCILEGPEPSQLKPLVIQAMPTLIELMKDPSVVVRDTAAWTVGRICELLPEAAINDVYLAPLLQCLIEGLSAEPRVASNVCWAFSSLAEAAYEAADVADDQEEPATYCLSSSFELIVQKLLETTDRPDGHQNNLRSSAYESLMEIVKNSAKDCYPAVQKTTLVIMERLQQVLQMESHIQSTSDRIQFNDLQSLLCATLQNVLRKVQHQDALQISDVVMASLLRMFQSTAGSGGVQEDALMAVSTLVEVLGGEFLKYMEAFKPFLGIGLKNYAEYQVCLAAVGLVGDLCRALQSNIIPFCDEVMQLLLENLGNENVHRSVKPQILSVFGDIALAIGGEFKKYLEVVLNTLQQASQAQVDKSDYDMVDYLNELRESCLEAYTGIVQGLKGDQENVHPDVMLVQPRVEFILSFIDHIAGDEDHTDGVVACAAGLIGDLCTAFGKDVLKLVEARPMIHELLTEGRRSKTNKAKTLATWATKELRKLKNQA
#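 FRET biosensor (snurportin 1 IBB flanked by EYFP and cerulean), 50 nM, with compound 5 min, then 0.125 microM importin beta in PBS, 1 mM DTT, 0.02% Tween-20, 0.1% BSA. CFP/YFP ratio read after 45 min at room temperature; pre-read flags interference.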
# ASM inhibitor = human S-ASM enzyme inhibition | 340,000 tested, 0.006% active | Potency, µM (doses to about 57.5 µM), without a hit: top-dose activity change, negative = inhibition, most hits filed as inhibitors | placental ASM, HMU-PC fluorogenic substrate, 60 min; active means well fitted inhibition curve with a large enough effect; inconclusive means small, poorly fitted or top-dose-only effect; inactive means no such curve, though single readings can be large or run the other way
#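 Human placenta-derived ASM enzyme was preincubated with compound for 10 minutes at room temperature, then given fluorogenic substrate HMU-PC0 (9 uM final) for 60 minutes at 37 °C; a pH 10 stop preceded fluorescence reading at Ex 386/Em 447 nm.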
# Numbers without * were called inactive; i = inactive; ? = inconclusive; . = no result shown; [ ] = remark or other dose. Unless noted, the call rests on the fitted dose curve. Potency means the concentration at half of the fitted maximal effect.
SMILES,gsp ag,Rango dissoc inh,gsp antagonist,Rango complex inh,ASM inhibitor
COc1cccc(CNC(=O)CCCc2nnc3n(C)c(=O)c4sccc4n23)c1,?,21%,8%,4%,1%
COc1ccccc1NC(=O)CCCc1nnc2n(C)c(=O)c3sccc3n12,13µM*,2%,11%,0%,-4%
COc1cc(-c2cc(C(=O)Nc3ccc(S(N)(=O)=O)cc3)c3ccccc3n2)cc(OC)c1OC,?,34%,?,-1%,-10%
Cc1ccc(-c2ccc(C)c(N)c2C)c(C)c1N,-20%,20%,1%,-5%,1%
CO/N=C/c1ccc(N2CCN(C(=O)c3ccc(F)cc3)CC2)c([N+](=O)[O-])c1,25%,16%,35µM*,7%,-11%
O=C1CC(SC(=Nc2ccccc2)Nc2ccccc2)C(=O)N1c1cccc2ccccc12 (stereo not drawn),-2%,14%,-14%,?,-17%
COc1cccc2cc(C(=O)Nc3ccc(F)cc3)c(=Nc3ccc(C(=O)O)cc3)oc12,-24%,-1%,11µM*,6%,0%
CCCOc1cccc(C2C(C(=O)c3cc4ccccc4o3)=C(O)C(=O)N2c2cc(C)on2)c1 (stereo not drawn),?,?,5%,?,15%
COC(=O)CCNC(=O)c1ccc2nc(Cc3ccc(OC)c(OC)c3)oc2c1,-8%,0%,-17%,0%,4%
CC1=C(C(=O)Nc2cccc(C)n2)C(c2ccc3c(c2)OCO3)C2=C(CC(c3ccco3)CC2=O)N1 (stereo not drawn),-8%,18µM*,-17%,?,i
CCN(CC)CCCn1c2c(c(SCC(=O)N3CCCc4ccccc43)nc1=O)CCC2,-3%[15.4 µM],9%,0%,-3%,-3%
COCC1CCN(C(=O)C2CCC(=O)N(C3CCCCCC3)C2)CC1 (stereo not drawn),-47%,4%,1%,0%,2%
CCOC(=O)CC(=O)CSc1nc2c(c(-c3cccs3)c1C#N)CCC2,?,21µM*,4%,?,-3%
Cc1cc(C)c(C#N)c(SCc2ccc(C(=O)O)cc2)n1,-3%,40%,40µM*,9%,3%
COc1ccc(/C=C2\SC(=S)N(CCCC(=O)Nc3ccccc3C(=O)O)C2=O)cc1OC,?,?,35µM*,?,-6%
CCC(=O)C(C#N)(c1ccc(OC)c(OC)c1)C(C)C (stereo not drawn),25%,-17%,7%,-3%,1%
O=C(NC1CCN(Cc2ccccc2)CC1)c1cc(S(=O)(=O)N2CCOCC2)ccc1Cl,21%,-6%,50µM*,2%,3%
COc1ccc(NC(=O)/C(C#N)=C\c2ccc(-c3cc(C(=O)O)ccc3C)o2)cc1,-24%,?,45µM*,?,-4%
CC1(C)CC(C(CC(=O)N2CCCC2)Cc2ccccc2)CCO1 (stereo not drawn),-22%,-9%,50µM*,?,3%
